Experimental findings from PubChem BioAssay (NCI) are described below.

Assay [1] in a line: NCI Yeast Anticancer Drug Screen. Data for the rad50 strain (AID 155).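 Further: 0% = growth of vehicle-only cultures of the same strain.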 To be noted: S. cerevisiae rad50 strain growth inhibition; at 50.0 µM; active compounds read high. A digest of the protocol:
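Inhibition values express reduced yeast growth in compound-treated cultures relative to vehicle-treated controls.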

Assay [2] is described as follows: NCI Yeast Anticancer Drug Screen. Data for the mec2-1 strain (AID 157). To be noted: S. cerevisiae mec2-1 strain, at 50.0 µM, active compounds read high. A digest of the protocol: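 Mutant yeast (mec2-1) grown with compound; growth inhibition relative to vehicle control reported.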
Assay [3] can be described thus: NCI Yeast Anticancer Drug Screen. Data for the sgs1 mgt1 strain (AID 161).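 Further: 0% = growth of cultures given vehicle only.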 To be noted: S. cerevisiae sgs1 mgt1 strain, at 50.0 µM, active compounds read high. A digest of the protocol: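 Yeast cells carrying a defined DNA-repair defect were exposed to test compounds. Growth inhibition was measured relative to vehicle-treated controls.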
The nature of assay [4]: NCI Yeast Anticancer Drug Screen. Data for the cln2 rad14 strain (AID 165).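 Further: 0% = growth equal to vehicle treated cultures.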 To be noted: S. cerevisiae cln2 rad14 strain, at 50.0 µM, active compounds read high. The essentials:
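Readout is yeast growth inhibition versus vehicle-treated controls, using a strain with cln2 and rad14 alterations exposed to compound.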

Assay [5] can be described thus: NCI Yeast Anticancer Drug Screen. Data for the bub3 strain (AID 167). To be noted: S. cerevisiae bub3 mutant strain, at 50.0 µM, active compounds read high. A digest of the protocol: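 Steps: expose the mutant yeast strain to compound; grow alongside vehicle-treated cultures; measure growth; express inhibition against the vehicle cultures.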
Assay [6] in a line: NCI Yeast Anticancer Drug Screen. Data for the mlh1 rad18 strain (AID 175). To be noted: S. cerevisiae mlh1 rad18 strain growth inhibition; at 50.0 µM; active compounds read high. A digest of the protocol:
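Genetically defined yeast (DNA repair-deficient) exposed to compounds; growth inhibition determined relative to vehicle.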

This is part of a sample that, as a whole, favours compounds with a hit. Of some 79,000 tested, about 15% had one in any assay. Values without a mark were called inactive. Calls of active or inactive are those of the source. No stated cut-off is given here; in the data, active means growth inhibition above about 70%; inactive means the rest.

Regarding `COC1OCC(OS(C)(=O)=O)C(NC(C)=O)C1OS(C)(=O)=O` (stereo not given), the growth inhibition in assay [1] is -13.9%; in assay [2], -2.85%; in assay [3] it was -3.05%; in assay [4], -19.2%; in assay [5], 0.45%; in assay [6] it was 2.25%.

On to `CCSc1sc(=Nc2ccc(N=c3sc(C)c(SC)s3)cc2)sc1-c1ccc(C)cc1`, for which the growth inhibition in assay [1] is -33.6%; in assay [2], -0.75%; in assay [3], -11.2%; in assay [4], -39.1%; in assay [5], 2.25%; in assay [6], -5.2%.

Consider `CC(C)C(=O)Nc1nc(OCCc2ccc([N+](=O)[O-])cc2)c2ncn(C3CC(O)C(CO)O3)c2n1` (stereo not given), for which the growth inhibition in assay [1] was 3.5%; in assay [2] it was -0.2%; in assay [3], 5.8%; in assay [4], 8.5%; in assay [5], -0.75%; in assay [6] it was -11.8%.

Take `CCCCC[N+]1([O-])CCOCC1`: the growth inhibition in assay [1] is 4.05%; in assay [2], -4.1%; in assay [3], -7.1%; in assay [4] it was -24.4%; in assay [5], -3.1%; in assay [6] it was 1.05%.

As for `O=C(O)[C@H]1C[C@H](O)CCN1`, the growth inhibition is -30.4% in assay [1]; -8.65% in assay [2]; -34.2% in assay [3]; 1.25% in assay [4]; -3.85% in assay [5]; -10.6% in assay [6].

Regarding `COc1cccc(N(CN2C(=O)CCC2OC)C(C)=O)c1` (stereo not given), the growth inhibition in assay [1] was 4.2%; in assay [2], 7.35%; in assay [3], 12.9%; in assay [4], 19.3%; in assay [5], -7.35%; in assay [6] it was -31.4%.

In the case of `CCN(CC)CCC(=O)c1ccc(OC)cc1`, the growth inhibition is 7.95% in assay [1]; 16.3% in assay [2]; 2.45% in assay [3]; 23.4% in assay [4]; 7.55% in assay [5]; 8.15% in assay [6].

Consider `c1ccc(C2c3ccccc3-c3ncnc(N4CCCCC4)c32)cc1` (stereo not given), for which the growth inhibition in assay [1] is 9.4%; in assay [2] it was -3.15%; in assay [3] it was 24.8%; in assay [4], 15.1%; in assay [5], -0.45%; in assay [6], 14.7%.

For the compound `COC(=O)CC1(C(=O)OC)Oc2ccc(Br)cc2C(=O)N1c1cccc(Cl)c1Cl` (stereo not given), the growth inhibition in assay [1] was 52.4%; in assay [2], 13.8%; in assay [3] it was 46.5%; in assay [4], 40.6%; in assay [5] it was 52.9%; in assay [6] it was 54.1%.

For the compound `NC(=O)CC(NC(=O)OCc1ccccc1)C(N)=O` (stereo not given), the growth inhibition in assay [1] was 8.6%; in assay [2] it was 8.4%; in assay [3], -11.2%; in assay [4] it was -12.4%; in assay [5], 10.8%; in assay [6] it was -14.6%.

On to `Nc1[nH]n(-c2ccccc2)c(=O)c1C1c2ccccc2Sc2ccccc21`, for which the growth inhibition in assay [1] is 8.7%; in assay [2], 11.2%; in assay [3], 16.4%; in assay [4], -66.6%; in assay [5] it was 15.2%; in assay [6], 16.2%.

Consider `COc1cc([N+](=O)[O-])ccc1NC(=O)c1cccc([N+](=O)[O-])c1C(=O)O`, for which the growth inhibition in assay [1] was 5%; in assay [2] it was 20.6%; in assay [3] it was 42.8%; in assay [4] it was -9.5%; in assay [5], -16.8%; in assay [6], 24.6%.

On to `O=C(CCC(=O)Nc1cccc(Cl)c1)CC(=O)c1ccc(F)cc1`, for which the growth inhibition in assay [1] was -11.2%; in assay [2], -1.8%; in assay [3], 6.3%; in assay [4] it was -23.9%; in assay [5], -0.85%; in assay [6] it was -4.85%.

On to `O=C1CCNC/C1=C\c1ccccc1`, for which the growth inhibition in assay [1] is 6.25%; in assay [2] it was -14.3%; in assay [3], 8.9%; in assay [4] it was 13.4%; in assay [5] it was -19.2%; in assay [6], 6.55%.

`Cc1cccc(NS(=O)(=O)c2ccc(Cl)cc2)c1C`: the growth inhibition in assay [1] is 98.5% (active); in assay [2], 98.3% (active); in assay [3], 98.2% (active); in assay [4], 98.3% (active); in assay [5], 98.4% (active); in assay [6], 98.7% (active).

For `O=C(Nc1ccccc1C(=O)NCc1ccccc1)/C(=C/c1ccccc1)NC(=O)c1ccccc1`, the growth inhibition in assay [1] is 7.25%; in assay [2], 6.9%; in assay [3] it was -0.95%; in assay [4] it was 4.05%; in assay [5], 6.8%; in assay [6], -34.7%.

As to `CC(=O)Nc1ccc(S(=O)(=O)Nc2cccc3ccccc23)cc1`, the growth inhibition is 23.2% in assay [1]; 7.4% in assay [2]; 18.6% in assay [3]; 42.8% in assay [4]; 57.6% in assay [5]; 21.6% in assay [6].

As to `CCC(=O)C1(N2CCOCC2)CCN(CCCC(=O)c2ccc(F)cc2)CC1`, the growth inhibition in assay [1] is -25.4%; in assay [2], -9.45%; in assay [3] it was -1.75%; in assay [4], 1.5%; in assay [5] it was -0.3%; in assay [6] it was 22.1%.

For `CCOC(=O)C(=O)NC12CC3CC(CC(C3)C1)C2`, the growth inhibition was -16.9% in assay [1]; -17.6% in assay [2]; 1.5% in assay [3]; -4.45% in assay [4]; 24.8% in assay [5]; -8.3% in assay [6].

Consider `O=C(Nc1cccc(Cl)c1)Oc1ccccc1`, for which the growth inhibition in assay [1] is 17.6%; in assay [2], 4.45%; in assay [3], -4.3%; in assay [4], 16.4%; in assay [5], 15.3%; in assay [6], 8.2%.
